Article PMC4336329 (PLoS ONE, 2015)
Out of some 310,000 compounds screened, about 14,000 (4.5%) showed an effect of 50% or more. The effect is printed as a negative number. Shown is part of a subset that was picked to be rich in strong results.

The molecules below were run against human ether-à-go-go-related gene (hERG) potassium channel (human, UniProt Q12809) (assay: primary screen, population patch clamp on CHO cells stably expressing hERG; higher = less effect of the substance).
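Note: peak tail current of the secondary pulse compared with the same well before compound.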

Chain of human ether-à-go-go-related gene (hERG) potassium channel (Q12809 whole entry, looked up): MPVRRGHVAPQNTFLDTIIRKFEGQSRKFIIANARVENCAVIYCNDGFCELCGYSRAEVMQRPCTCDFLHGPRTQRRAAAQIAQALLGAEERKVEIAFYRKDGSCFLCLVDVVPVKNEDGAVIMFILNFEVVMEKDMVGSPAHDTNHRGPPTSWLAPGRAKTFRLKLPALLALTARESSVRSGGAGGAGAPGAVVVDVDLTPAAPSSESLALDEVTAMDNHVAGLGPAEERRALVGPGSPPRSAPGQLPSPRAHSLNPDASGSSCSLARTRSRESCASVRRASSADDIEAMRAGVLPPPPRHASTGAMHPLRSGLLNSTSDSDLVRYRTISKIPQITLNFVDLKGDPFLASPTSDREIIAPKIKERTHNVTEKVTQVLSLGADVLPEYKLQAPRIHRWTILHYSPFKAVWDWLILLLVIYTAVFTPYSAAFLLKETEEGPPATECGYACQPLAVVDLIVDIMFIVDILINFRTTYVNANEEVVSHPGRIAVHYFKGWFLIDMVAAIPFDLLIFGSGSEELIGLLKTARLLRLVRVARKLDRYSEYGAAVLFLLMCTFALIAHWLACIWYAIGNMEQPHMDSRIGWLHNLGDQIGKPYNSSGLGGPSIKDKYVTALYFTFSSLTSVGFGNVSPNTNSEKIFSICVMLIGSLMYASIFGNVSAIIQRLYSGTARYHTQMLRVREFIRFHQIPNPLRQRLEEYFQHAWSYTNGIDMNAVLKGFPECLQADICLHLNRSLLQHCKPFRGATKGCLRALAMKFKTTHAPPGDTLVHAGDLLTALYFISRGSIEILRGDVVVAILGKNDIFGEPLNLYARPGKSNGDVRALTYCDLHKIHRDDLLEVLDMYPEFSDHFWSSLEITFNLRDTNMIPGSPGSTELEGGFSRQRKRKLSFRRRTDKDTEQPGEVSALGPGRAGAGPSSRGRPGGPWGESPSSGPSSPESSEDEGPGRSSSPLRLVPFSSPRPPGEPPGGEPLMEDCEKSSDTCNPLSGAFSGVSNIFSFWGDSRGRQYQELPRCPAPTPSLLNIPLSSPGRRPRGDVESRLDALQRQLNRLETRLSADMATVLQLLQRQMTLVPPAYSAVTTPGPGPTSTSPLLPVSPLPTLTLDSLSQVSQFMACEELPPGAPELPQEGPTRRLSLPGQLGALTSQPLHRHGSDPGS

SMILES | hERG current change (%, negative = inhibition) at 10uM
Cc1nc2ccccc2n1CCOc1ccccc1 | 6.17%
CCCCCCC1CC(CCC(=O)Nc2ccc([N+](=O)[O-])cc2)C(=O)O1 (centres unmarked) | 3.95%
Cc1ccc(S(=O)(=O)NCC(=O)Nc2ccc3c(c2)OCO3)cc1 | 8.87%
COC(=O)c1c(NC(=O)c2ccco2)sc2c1CCN(C(C)=O)C2 | -2.22%
O=C(C1CCN(c2ncnc3c2nc2n3CCCCC2)CC1)N1CCN(c2ccccc2F)CC1 | -33.1%
CCCCCNC(=O)c1ccc2c(c1)ncn2-c1ccc(OC)cc1 | -64%
CCNc1nn2ccccc2c1/C=C(\C#N)C(=O)OCC | -4.06%
Cc1ccccc1-c1nc(C#N)c(NCc2ccco2)o1 | -57.2%
COc1cccc(-c2csc(NNC(=O)c3cccs3)n2)c1 | -2.17%
Cc1nc(SC2CC(=O)N(c3ccccc3)C2=O)nc2c1CCCC2 (centres unmarked) | -3.22%
CC(=O)Nc1ccc(Nc2nnc(-c3ccc(O)cc3)c3ccccc23)cc1 | 10.2%
CCC(=O)N1CCN(c2ccc(Cl)cc2NC(=O)c2ccc([N+](=O)[O-])o2)CC1 | -21%
COc1ccc(OCC(=O)Nc2ccccc2N2CCN(C)CC2)cc1 | -38.6%
COc1cc(C(C)=O)ccc1OCCCN1CCC(Cc2ccccc2)CC1.O=C(O)C(=O)O | -77.9%
Cc1occc1-c1nnc(SCC(=O)NCCc2ccccc2)o1 | -11.5%
COC(=O)c1[nH]c2ccc(Cl)cc2c1NC(=O)CCN1CCOCC1 | 2.71%

SMILES | hERG current change (%, negative = inhibition) at 10uM
Cc1cc2nc3n(c2cc1C)CC1CC(C(=O)NCc2cccc(Br)c2)N(C)C31 (centres unmarked) | -72.5%
Cc1ccc(S(=O)(=O)N(C)C)cc1NC(=O)COC(=O)CNC(=O)c1cccs1 | 14.5%
C=CCN1C(=O)c2ccc(C(=O)N(CC)CC(=O)Nc3ccc(OC)cc3)cc2C1=O | -20%
CC(=O)NCCNc1nc2c(-c3cccc(C)c3)nnn2c2ccccc12 | 12.8%
COCCN1CN(S(=O)(=O)c2ccc(Cl)cc2)c2nc3ccccc3nc21 | -75.9%
Cc1cc([N+](=O)[O-])nn1CC(=O)N1CCN(Cc2ccccc2)CC1 | -8.96%
COc1cc(/C=C/c2ccc3cccc(O)c3n2)ccc1O | -0.305%
COc1ccc(NC(=O)CSc2nc3c(c(-c4cccs4)c2C#N)CN(C)CC3)cc1OC | 1.65%
O=C(NCCCN1CCOCC1)c1csc2c1CCCC2 | -7.57%
CC1CCCN(CCCNC(=O)c2coc3nc4ccccc4nc23)C1 (centres unmarked) | -5.67%
CCCCCCN=C(CC)c1c(O)n(CCCC)c(=O)[nH]c1=O | -55.4%
O=C(O)c1cccc2c1C(=O)c1ccccc1C2=O | 19.7%
S=C(NCCSCc1c(Cl)cccc1Cl)Nc1ccccc1 | -3.31%
OC(CCN1CCCCC1)c1ccc(-c2ccccc2)cc1 (centres unmarked) | -56.4%
COCCCN1CN(S(=O)(=O)c2ccc(Cl)cc2)c2nc3ccccc3nc21 | -32.7%
OCC1(CCc2ccccc2)CCN(Cc2cccn2-c2cccnc2)CC1 | -49.4%
